# IMPase Li cell: cell-permeable IMPase inhibitors with lithium potentiation; CHO-M1 cells, IP1 TR-FRET (IP-One), carbachol + lithium; Potency, µM (top dose mostly 59.4 µM), actives largely listed as inhibitors; 210,000 compounds, 0.35% hits; active means well fitted curve in the direction sought with a large enough effect; inconclusive means small, poorly fitted or top-dose-only effect, or another doubt; inactive means no such curve, though single readings can be large; an effect the other way counts as inactive or inconclusive;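 further: IP1 builds up when IMPase is blocked and the TR-FRET signal falls; nearly all actives have a fitted effect of over 50% in size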
#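 CHO-M1, 2000 cells/well, 16–30 h culture; cpd + low Li+, 30 min 37C; lysis with d2-IP1/Eu-anti-IP1 Ab, 10 min RT; TR-FRET 665/620 ratio and 620 channel; AC50 via Hill.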
# PNC inhibitor: inhibitors of perinucleolar compartment assembly. PC3M PTB-GFP, PNC prevalence imaging, 16 h; active compounds read low. activity change (PNC), negative = inhibition, % at 10 µM. 140,000 compounds, 3.1% hits;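 active means readout at or below -70, meaning at least 70% loss of cells showing the perinucleolar compartment, a nuclear body marking cancer cells; inconclusive means readout between -30 and a set limit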
#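 PC3M cells stably expressing PTB-GFP, 750–1000 cells/well, treated 16 h at 37 °C with compound (23 nl of library stock), in duplicate. After paraformaldehyde fixation and Hoechst stain, imaged at 20x; PNC prevalence scored by image analysis.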
# 12-hLO inh: inhibitors of human 12-lipoxygenase (ALOX12); P18054; purified 12-hLO, xylenol orange hydroperoxide absorbance; 150,000 compounds, 0.12% hits; Potency, µM (top dose mostly 57.1 µM), hits mostly inhibitors; active means well fitted curve in the direction sought with a large enough effect; inconclusive means small, poorly fitted or top-dose-only effect, or another doubt; inactive means no such curve, though single readings can be large; an effect the other way counts as inactive or inconclusive; further: nearly all actives have a fitted effect of over 55% in size
#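 Purified human 12hLO (150 nM final) was preincubated with compounds for 15 min at room temperature in 25 mM Hepes pH 7.0, 0.01% Triton X-100, then reacted with 40 uM arachidonic acid for 30 min. Hydroperoxide was detected with ferrous iron/xylenol orange.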
# ALDH1A1 inh: inhibitors of human aldehyde dehydrogenase 1A1 | Potency, µM (top dose mostly 75.3 µM), hits mostly inhibitors | 220,000 compounds, 7.3% hits | Purified ALDH1A1, NADH fluorescence, propionaldehyde substrate | P00352
# HPGD inh: blocks human HPGD enzyme activity; Potency, µM, usual class: inhibitors; AID 894; 150,000 compounds, 4.3% hits; P15428; purified HPGD, NADH fluorescence kinetic, PGE2 substrate
# Target sequence (P15428 whole entry, looked up): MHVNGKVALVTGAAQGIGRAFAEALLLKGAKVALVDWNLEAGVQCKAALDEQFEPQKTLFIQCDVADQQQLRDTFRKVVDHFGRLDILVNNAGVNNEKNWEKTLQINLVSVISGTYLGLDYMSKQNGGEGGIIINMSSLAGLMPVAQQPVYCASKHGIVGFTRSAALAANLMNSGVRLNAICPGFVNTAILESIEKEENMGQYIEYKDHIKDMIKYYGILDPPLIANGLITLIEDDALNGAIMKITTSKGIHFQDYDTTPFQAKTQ
#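 20 nM HPGD preincubated 15 min at room temperature with compound in 50 mM Tris-HCl pH 8, 0.01% Tween 20. Started with 1 mM NAD+ and 30 uM prostaglandin E2; NADH fluorescence (360/450 nm) read 5 times over 30-s intervals, last minus first.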
# IMPase inh: cell-permeable inhibitors of inositol monophosphatase (IMPase); AID 901; P97697; CHO-M1 cells, IP1 accumulation, HTRF TR-FRET ratio; 120,000 tested, under 10 active; inhibition (IP1 accumulation), % at 46.1 µM; active means well fitted curve in the direction sought with a large enough effect in the signal ratio, not every such curve was filed as active; inconclusive means small, poorly fitted or top-dose-only effect, or a change in a side signal; inactive means no such curve, though single readings can be large or run the other way; the % refers to the signal ratio;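 further: cells stimulated with carbachol in lithium chloride buffer; higher means more IMPase inhibition seen as more IP1 and lower FRET ratio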
# Target sequence (P97697 whole entry, looked up): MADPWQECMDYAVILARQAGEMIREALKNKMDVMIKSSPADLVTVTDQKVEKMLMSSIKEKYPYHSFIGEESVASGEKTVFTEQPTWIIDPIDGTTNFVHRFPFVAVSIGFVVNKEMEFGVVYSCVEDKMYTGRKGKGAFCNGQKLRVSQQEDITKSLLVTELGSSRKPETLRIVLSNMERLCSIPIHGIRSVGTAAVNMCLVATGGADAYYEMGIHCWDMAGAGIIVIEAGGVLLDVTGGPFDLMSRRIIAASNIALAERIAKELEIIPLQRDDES
#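 Elevated IP1 in lysates lowers TR-FRET signal (665/620 ratio and 620 channel reported). Cells were CHO-M1, given carbachol (50 uM as added) plus 50mM LiCl, pH 7.4, 30 min, 37C; compounds titrated up to 46 uM; AC50 by Hill equation.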
# A number is an active result; i = inactive; ? = inconclusive; nt = no result given; [ ] = remark or other dose. The list is not random: actives were taken first. Their share in the collection is about 11%. Unless noted, the call rests on the fitted dose curve; in most records, active means well fitted inhibition curve with a large enough effect (not every such curve was filed as active); inconclusive means small, poorly fitted or top-dose-only effect, or another doubt; inactive means no such curve, though single readings can be large or run the other way.
SMILES,IMPase Li cell,PNC inhibitor,12-hLO inh,ALDH1A1 inh,HPGD inh,IMPase inh
COc1ccc(-c2nnc3ccc(SCC(=O)NCC4CCCO4)nn23)cc1 (configuration not stated),i,i,i,i,i,i[1.84 µM]
O=C(O)C1CCC[C@@H]2[C@@H]3CC(CN12)[C@@H]1CCCCN1C3 (some centres not stated),i,nt,nt,i,i,nt
COc1ccc(CNC(=O)C2CCN(S(=O)(=O)c3cc(OC)ccc3OC)CC2)cc1,i,i,i,?,i,i
Cc1nc(NC(=O)CCl)sc1C(=O)N(C)C,i,nt,nt,32µM,nt,nt
CCN(CC)c1ccc(NC(=O)c2nc3nc(C)cc(C(F)F)n3n2)cc1,i,i,i,11.2µM,22.4µM,?
Cc1cccc2sc(N)nc12,i,nt,i,?,i,nt
CC1(C)CC(=O)C2=C(C1)N(c1cccnc1)C(N)=C(C#N)C2c1cccs1 (configuration not stated),i,i,i,22.4µM,i,nt
Cc1nc2ncnn2c(C)c1CCC(=O)Nc1ccc(S(=O)(=O)N2CCCCCC2)cc1,i,-94,i,6.3µM,16µM,i
c1csc(C(c2nnnn2C2CCCCC2)N2CCN(c3nc4ccccc4s3)CC2)c1 (configuration not stated),i,?,i,i,i,i[0.369 µM]
CCOc1cccc(-c2nc3ccccc3c(=O)o2)c1,nt,nt,nt,nt,nt,i
COC(=O)c1cc2occc2n1Cc1c(F)cccc1Cl,i,i,i,13µM,i,i
CC(C)c1cccc2cc3c(nc12)-c1cccc(=O)n1C3,i,nt,i,?,?,nt
CC(=C/c1ccccc1)/C=N/n1c(-c2ccco2)n[nH]c1=S,i,i,?,?,5µM,i
Cc1cc(C(=O)CSc2nnnn2-c2ccccc2)c(C)n1-c1ccc2c(c1)OCO2,i,i,i,0.25µM,i,nt
CCOC(=O)c1c(NC(=O)c2cnn3c2NC(c2cccc(OC)c2)CC3C(F)(F)F)sc2c1CCCC2 (configuration not stated),i,i,i,i,?,nt
Cc1cc(N=Cc2c(CO)cnc(C)c2O)c(N=Cc2c(CO)cnc(C)c2O)cc1C.[Zn],i,nt,i[11.4 µM],i[13.5 µM],i,nt
CC(=O)N(\C=C/C=C/C=C1\Sc2ccccc2C1=O)c1ccccc1,i,nt,nt,17.8µM,nt,nt
Cc1ccc(S(=O)(=O)Oc2ccc(/C=N/N=C3/NC(=O)C(CC(=O)O)S3)cc2)cc1 (configuration not stated),i,nt,nt,i,nt,nt
CCc1ccccc1N1CC23C=CC(O2)C(C(=O)OCC(C)C)C3C1=O (configuration not stated),i,i,i,i,i,i
Cc1cccc(N2CCN(Cc3nnc(-c4ccc5c(c4)OCO5)o3)CC2)c1C,nt,nt,nt,nt,nt,i
Cc1ccc(S(=O)(=O)NCCCCCC(N)=O)cc1,i,i,i,i,i,i
CCOC(=O)CN1C(=O)N[C@@H](c2ccccc2)[C@H](C(=O)OC)[C@H]1C,i,nt,i[11.4 µM],i[13.5 µM],i,nt
COCCN1C(=O)N[C@@H](CCc2ccccc2)C(C(=O)OC)=C1C,i,nt,nt,i,i,nt
O=C(CSc1nnnn1C1CC2CCC1C2)Nc1ccnc2ccccc12 (configuration not stated),i,i,i,2.5µM,?,i
COc1ccccc1/C=C(/CC(=O)NCc1ccc2c(c1)OCO2)c1nc2ccccc2s1,i,?,i,1.4µM,i,nt
Cc1cc(C)c(S(=O)(=O)N(CC(=O)O)C2CCCCC2)c(C)c1,i,-97,i,i,i,i
COCCCN1CN(Cc2ccccc2)CNC1=S,i,-92,i,8.9µM,i,i
O=C(/C=C/c1cccs1)Nc1scc(-c2ccccc2)c1C(=O)O,i,nt,nt,22µM,nt,nt
C/C(=N/NC(=O)CSc1nc2ccccc2n1C)c1ccc(O)cc1,i,nt,nt,13µM,nt,nt
CC(C)CC(NC(=O)CCl)c1ccccc1 (configuration not stated),i,?,i,?,i,nt

# Screening data (PubChem BioAssay)
